# Source: PubChem BioAssay (NCI)
# About 79,000 compounds went through this panel and 15% of them were active in at least one assay; those are over-represented in the sample as a whole. A number with no mark means an inactive call. Activity calls are given as the source filed them. No stated cut-off is given here; in the data, active means growth inhibition above about 70%; inactive means the rest.
# Key:
# [1] = NCI Yeast Anticancer Drug Screen. Data for the rad52 strain (AID 147);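 further: 0% = growth of vehicle-treated control cultures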; conditions: S. cerevisiae rad52 mutant growth inhibition, stronger effect = higher value
# How it was run: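 Genetically altered yeast (DNA damage repair defect) treated with compound; inhibition calculated relative to vehicle.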
# [2] = NCI Yeast Anticancer Drug Screen. Data for the wt1 strain (AID 149);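 further: 0% = growth of vehicle-treated wt1 cultures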; conditions: S. cerevisiae wt1 strain (SPY 50644) growth inhibition, stronger effect = higher value
# How it was run: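 Readout: yeast growth inhibition, normalised to vehicle controls, in the wt1 strain exposed to test compounds.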
# [3] = NCI Yeast Anticancer Drug Screen. Data for the rad50EPP+ strain (AID 151);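 further: 0% = growth of vehicle-treated control cultures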; conditions: S. cerevisiae rad50 mutant strain, stronger effect = higher value
# How it was run: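 Strain rad50EPP+; compound exposure; % growth inhibition vs vehicle.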
# [4] = NCI Yeast Anticancer Drug Screen. Data for the mgt1 strain (AID 153); conditions: S. cerevisiae mgt1 mutant growth inhibition, stronger effect = higher value
# How it was run: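 Read-out: yeast growth inhibition vs vehicle control. Strain mgt1, drawn from a panel altered in DNA damage repair or cell cycle control.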
# [5] = NCI Yeast Anticancer Drug Screen. Data for the rad50 strain (AID 155);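 further: 0% = growth of vehicle-only cultures of the same strain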; conditions: S. cerevisiae rad50 strain growth inhibition, stronger effect = higher value
# How it was run: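 Compounds were tested on a yeast strain with an engineered DNA damage repair alteration; the reported value is growth inhibition normalised to vehicle treatment.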
# [6] = NCI Yeast Anticancer Drug Screen. Data for the mec2-1 strain (AID 157); conditions: S. cerevisiae mec2-1 strain, stronger effect = higher value
# How it was run: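 Cells of the genetically defined mec2-1 yeast strain are incubated with test compound. Inhibition of growth is calculated against vehicle-treated controls.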
# [7] = NCI Yeast Anticancer Drug Screen. Data for the rad14 strain (AID 159);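 further: 0% = growth of vehicle-treated control cultures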; conditions: S. cerevisiae rad14 strain growth inhibition, stronger effect = higher value
# How it was run: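 Compound-treated yeast with a defined DNA-repair lesion; growth inhibition normalised to vehicle-treated cultures.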
# [8] = NCI Yeast Anticancer Drug Screen. Data for the sgs1 mgt1 strain (AID 161);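 further: 0% = growth of cultures given vehicle only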; conditions: S. cerevisiae sgs1 mgt1 strain, stronger effect = higher value
# How it was run: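 Test agents were incubated with a DNA-repair-mutant yeast strain. Growth was then read and compared against vehicle-treated controls.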
# [9] = NCI Yeast Anticancer Drug Screen. Data for the CLN2oe strain (AID 163);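 further: 0% = growth of vehicle-only control cultures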; conditions: S. cerevisiae CLN2oe strain, stronger effect = higher value
# How it was run: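 Strain altered in cell-cycle control, incubated with compound; growth compared to solvent-treated controls.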
# [10] = NCI Yeast Anticancer Drug Screen. Data for the cln2 rad14 strain (AID 165);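 further: 0% = growth equal to vehicle treated cultures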; conditions: S. cerevisiae cln2 rad14 strain, stronger effect = higher value
# How it was run: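 The screen exposed genetically defined yeast (cln2 rad14) to test compounds and scored growth inhibition relative to vehicle-treated controls.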
# [11] = NCI Yeast Anticancer Drug Screen. Data for the bub3 strain (AID 167); conditions: S. cerevisiae bub3 mutant strain, stronger effect = higher value
# How it was run: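 Growth of a checkpoint-deficient yeast mutant is measured after compound exposure. Values represent inhibition relative to vehicle.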
# [12] = NCI Yeast Anticancer Drug Screen. Data for the wt2 strain (AID 169);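 further: 0% = growth of vehicle-treated yeast cultures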; conditions: S. cerevisiae wt2 strain growth inhibition, stronger effect = higher value
# How it was run: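 Steps: yeast strain treated with compound; growth recorded; inhibition calculated relative to cultures given vehicle alone.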
# [13] = NCI Yeast Anticancer Drug Screen. Data for the mlh1 strain (AID 171);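 further: 0% = growth of vehicle-treated control cultures of the same strain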; conditions: S. cerevisiae mlh1 strain growth inhibition, stronger effect = higher value
# How it was run: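 Yeast screen: mutant strain plus compound, growth scored against vehicle control wells.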
# [14] = NCI Yeast Anticancer Drug Screen. Data for the sgs1 strain (AID 173);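 further: 0% = growth of vehicle-only control cultures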; conditions: S. cerevisiae sgs1 mutant, stronger effect = higher value
# How it was run: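 Inhibition of yeast growth served as the measure. The mutant strain was treated with each compound, and growth was normalised to cultures receiving vehicle alone.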
# [15] = NCI Yeast Anticancer Drug Screen. Data for the mlh1 rad18 strain (AID 175); conditions: S. cerevisiae mlh1 rad18 strain growth inhibition, stronger effect = higher value
# How it was run: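 Compound-treated yeast growth, normalised to vehicle controls. Strain bears defined DNA repair mutations.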
# [16] = NCI Yeast Anticancer Drug Screen. Data for the rad18 strain (AID 177); conditions: S. cerevisiae rad18 mutant growth inhibition, stronger effect = higher value
# How it was run: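 Inhibition values reflect reduced yeast growth compared with vehicle-treated controls, using a strain engineered with a DNA damage repair defect.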
# [17] = at 5.0 µM (retest, dose inferred, filed as 0.5)
# [18] = at 50.0 µM (retest, dose inferred, filed as 5.0)
smiles,measurement,setting,value
COc1ccc(C(C)c2cc3c(cc2OCC(C)=O)OCO3)cc1 (stereo unspecified),growth inhibition,[1]; at 1.2 µM,-3%
same,growth inhibition,[1]; at 3.7 µM,0%
same,growth inhibition,[1]; at 11.0 µM,1%
same,growth inhibition,[1]; at 33.0 µM,-1%
same,growth inhibition,[1]; at 100.0 µM,73% (active)
same,growth inhibition,[2]; at 1.2 µM,-2%
same,growth inhibition,[2]; at 3.7 µM,-3%
same,growth inhibition,[2]; at 11.0 µM,-5%
same,growth inhibition,[2]; at 33.0 µM,-8%
same,growth inhibition,[2]; at 100.0 µM,49%
same,growth inhibition,[3]; at 1.2 µM,-3%
same,growth inhibition,[3]; at 3.7 µM,1%
same,growth inhibition,[3]; at 11.0 µM,3%
same,growth inhibition,[3]; at 33.0 µM,12%
same,growth inhibition,[3]; at 100.0 µM,11%
same,growth inhibition,[4]; at 1.2 µM,-3%
same,growth inhibition,[4]; at 3.7 µM,-2%
same,growth inhibition,[4]; at 11.0 µM,-4%
same,growth inhibition,[4]; at 33.0 µM,-7%
same,growth inhibition,[4]; at 100.0 µM,42%
same,growth inhibition,[5]; at 1.2 µM,2%
same,growth inhibition,[5]; at 3.7 µM,45%
same,growth inhibition,[5]; [17],1%
same,growth inhibition,[5]; at 11.0 µM,26%
same,growth inhibition,[5]; at 33.0 µM,9%
same,growth inhibition,[5]; [18],14%
same,growth inhibition,[5]; at 50.0 µM,-11.3%
same,growth inhibition,[5]; at 100.0 µM,84% (active)
same,growth inhibition,[6]; at 1.2 µM,-3%
same,growth inhibition,[6]; at 3.7 µM,-1%
same,growth inhibition,[6]; [17],-5%
same,growth inhibition,[6]; at 11.0 µM,0%
same,growth inhibition,[6]; at 33.0 µM,-4%
same,growth inhibition,[6]; [18],7%
same,growth inhibition,[6]; at 50.0 µM,-15.1%
same,growth inhibition,[6]; at 100.0 µM,73% (active)
same,growth inhibition,[7]; at 1.2 µM,-2%
same,growth inhibition,[7]; at 3.7 µM,-3%
same,growth inhibition,[7]; at 11.0 µM,-3%
same,growth inhibition,[7]; at 33.0 µM,1%
same,growth inhibition,[7]; at 100.0 µM,38%
same,growth inhibition,[8]; [17],-4%
same,growth inhibition,[8]; [18],35%
same,growth inhibition,[8]; at 50.0 µM,9.55%
same,growth inhibition,[9]; at 1.2 µM,-4%
same,growth inhibition,[9]; at 3.7 µM,-3%
same,growth inhibition,[9]; at 11.0 µM,-2%
same,growth inhibition,[9]; at 33.0 µM,-10%
same,growth inhibition,[9]; at 100.0 µM,76% (active)
same,growth inhibition,[10]; [17],-6%
same,growth inhibition,[10]; [18],9%
same,growth inhibition,[10]; at 50.0 µM,-48.7%
same,growth inhibition,[11]; at 1.2 µM,2%
same,growth inhibition,[11]; at 3.7 µM,8%
same,growth inhibition,[11]; [17],5%
same,growth inhibition,[11]; at 11.0 µM,17%
same,growth inhibition,[11]; at 33.0 µM,40%
same,growth inhibition,[11]; [18],66%
same,growth inhibition,[11]; at 50.0 µM,-26.4%
same,growth inhibition,[11]; at 100.0 µM,86% (active)
same,growth inhibition,[12]; at 1.2 µM,-3%
same,growth inhibition,[12]; at 3.7 µM,4%
same,growth inhibition,[12]; at 11.0 µM,-5%
same,growth inhibition,[12]; at 33.0 µM,-6%
same,growth inhibition,[12]; at 100.0 µM,75% (active)
same,growth inhibition,[13]; at 1.2 µM,-3%
same,growth inhibition,[13]; at 3.7 µM,-4%
same,growth inhibition,[13]; at 11.0 µM,-4%
same,growth inhibition,[13]; at 33.0 µM,-3%
same,growth inhibition,[13]; at 100.0 µM,76% (active)
same,growth inhibition,[14]; at 1.2 µM,-3%
same,growth inhibition,[14]; at 3.7 µM,-2%
same,growth inhibition,[14]; at 11.0 µM,-1%
same,growth inhibition,[14]; at 33.0 µM,-4%
same,growth inhibition,[14]; at 100.0 µM,77% (active)
same,growth inhibition,[15]; [17],-5%
same,growth inhibition,[15]; [18],45%
same,growth inhibition,[15]; at 50.0 µM,11.4%
same,growth inhibition,[16]; at 1.2 µM,-2%
same,growth inhibition,[16]; at 3.7 µM,2%
same,growth inhibition,[16]; at 11.0 µM,6%
same,growth inhibition,[16]; at 33.0 µM,11%
same,growth inhibition,[16]; at 100.0 µM,84% (active)
COC(=O)C1CCCCC1C(=O)Nc1ccccc1 (stereo unspecified),growth inhibition,[1]; at 1.2 µM,0%
same,growth inhibition,[1]; at 3.7 µM,1%
same,growth inhibition,[1]; at 11.0 µM,1%
same,growth inhibition,[1]; at 33.0 µM,1%
same,growth inhibition,[1]; at 100.0 µM,-2%
same,growth inhibition,[2]; at 1.2 µM,-2%
same,growth inhibition,[2]; at 3.7 µM,-2%
same,growth inhibition,[2]; at 11.0 µM,0%
same,growth inhibition,[2]; at 33.0 µM,-1%
same,growth inhibition,[2]; at 100.0 µM,0%
same,growth inhibition,[3]; at 1.2 µM,-3%
same,growth inhibition,[3]; at 3.7 µM,-1%
same,growth inhibition,[3]; at 11.0 µM,-1%
same,growth inhibition,[3]; at 33.0 µM,-6%
same,growth inhibition,[3]; at 100.0 µM,0%
same,growth inhibition,[4]; at 1.2 µM,0%
same,growth inhibition,[4]; at 3.7 µM,-1%
same,growth inhibition,[4]; at 11.0 µM,1%
same,growth inhibition,[4]; at 33.0 µM,-1%
same,growth inhibition,[4]; at 100.0 µM,-32%
same,growth inhibition,[5]; at 1.2 µM,-3%
same,growth inhibition,[5]; at 3.7 µM,-1%
same,growth inhibition,[5]; [17],10%
same,growth inhibition,[5]; at 11.0 µM,0%
same,growth inhibition,[5]; at 33.0 µM,0%
same,growth inhibition,[5]; [18],2%
same,growth inhibition,[5]; at 50.0 µM,20.8%
same,growth inhibition,[5]; at 100.0 µM,-3%
same,growth inhibition,[6]; at 1.2 µM,-3%
same,growth inhibition,[6]; at 3.7 µM,-3%
same,growth inhibition,[6]; [17],0%
same,growth inhibition,[6]; at 11.0 µM,-2%
same,growth inhibition,[6]; at 33.0 µM,-4%
same,growth inhibition,[6]; [18],-2%
same,growth inhibition,[6]; at 50.0 µM,10.8%
same,growth inhibition,[6]; at 100.0 µM,-1%
same,growth inhibition,[7]; at 1.2 µM,-2%
same,growth inhibition,[7]; at 3.7 µM,-3%
same,growth inhibition,[7]; at 11.0 µM,-2%
same,growth inhibition,[7]; at 33.0 µM,-1%
same,growth inhibition,[7]; at 100.0 µM,-3%
same,growth inhibition,[8]; [17],0%
same,growth inhibition,[8]; [18],-26%
same,growth inhibition,[8]; at 50.0 µM,15.4%
same,growth inhibition,[9]; at 1.2 µM,-3%
same,growth inhibition,[9]; at 3.7 µM,-1%
same,growth inhibition,[9]; at 11.0 µM,-4%
same,growth inhibition,[9]; at 33.0 µM,-3%
same,growth inhibition,[9]; at 100.0 µM,-1%
same,growth inhibition,[10]; [17],-2%
same,growth inhibition,[10]; [18],6%
same,growth inhibition,[10]; at 50.0 µM,62.5%
same,growth inhibition,[11]; at 1.2 µM,-10%
same,growth inhibition,[11]; at 3.7 µM,-10%
same,growth inhibition,[11]; [17],-7%
same,growth inhibition,[11]; at 11.0 µM,-12%
same,growth inhibition,[11]; at 33.0 µM,-12%
same,growth inhibition,[11]; [18],-9%
same,growth inhibition,[11]; at 50.0 µM,74.2% (active)
same,growth inhibition,[11]; at 100.0 µM,-11%
same,growth inhibition,[12]; at 1.2 µM,-2%
same,growth inhibition,[12]; at 3.7 µM,-1%
same,growth inhibition,[12]; at 11.0 µM,-2%
same,growth inhibition,[12]; at 33.0 µM,-4%
same,growth inhibition,[12]; at 100.0 µM,-1%
same,growth inhibition,[13]; at 1.2 µM,0%
same,growth inhibition,[13]; at 3.7 µM,0%
same,growth inhibition,[13]; at 11.0 µM,2%
same,growth inhibition,[13]; at 33.0 µM,2%
same,growth inhibition,[13]; at 100.0 µM,2%
same,growth inhibition,[14]; at 1.2 µM,-2%
same,growth inhibition,[14]; at 3.7 µM,-2%
same,growth inhibition,[14]; at 11.0 µM,0%
same,growth inhibition,[14]; at 33.0 µM,0%
same,growth inhibition,[14]; at 100.0 µM,1%
same,growth inhibition,[15]; [17],-3%
same,growth inhibition,[15]; [18],-2%
same,growth inhibition,[15]; at 50.0 µM,25.6%
same,growth inhibition,[16]; at 1.2 µM,-2%
same,growth inhibition,[16]; at 3.7 µM,-1%
same,growth inhibition,[16]; at 11.0 µM,-2%
same,growth inhibition,[16]; at 33.0 µM,-3%
same,growth inhibition,[16]; at 100.0 µM,-1%
